The list is not random: actives were taken first. Their share in the collection is about 14%.
Shiga inhibitor = blocks Shiga toxin action in Vero cells; actives 9.2% (n = 290,000); inhibition, % at 38.7 µM; Vero cells, Shiga toxin protein synthesis inhibition reporter; in the data active means inhibition mostly above about 28%, no sharp cut-off; inactive means mostly below about 43%; further: 0% is about no effect
NS1 function inh = inhibitors of influenza NS1 protein function; Potency, µM (top dose mostly 46.1 µM), without a hit: at the highest dose activity, positive = more growth; actives 0.4% (n = 270,000); calls by dose curve; further: potency means the concentration at half of the fitted maximal effect; actives are rising curves; nearly all actives have a fitted effect of over 50% in size
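A cell-based growth assay was used: compounds that relieve NS1-induced slow growth of budding yeast raise OD600. Assay medium was yeast nitrogen base with ammonium sulphate and -URA supplement, pH 6.0, with 2% galactose.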
Giardia FBPA inh = inhibitors of Giardia lamblia fructose-1,6-bisphosphate aldolase; AID 2451; actives 0.71% (n = 290,000); A8B2U2; purified Giardia FBPA; Potency, µM (doses to about 59.6 µM), inactives show at the top dose activity, negative = inhibition, actives largely listed as inhibitors; further: potency means the concentration at half of the fitted maximal effect; on the % scale 0 is the no-effect control and ±100 the full control effect; nearly all actives have a fitted effect of over 55% in size
Target sequence (A8B2U2 whole entry, looked up): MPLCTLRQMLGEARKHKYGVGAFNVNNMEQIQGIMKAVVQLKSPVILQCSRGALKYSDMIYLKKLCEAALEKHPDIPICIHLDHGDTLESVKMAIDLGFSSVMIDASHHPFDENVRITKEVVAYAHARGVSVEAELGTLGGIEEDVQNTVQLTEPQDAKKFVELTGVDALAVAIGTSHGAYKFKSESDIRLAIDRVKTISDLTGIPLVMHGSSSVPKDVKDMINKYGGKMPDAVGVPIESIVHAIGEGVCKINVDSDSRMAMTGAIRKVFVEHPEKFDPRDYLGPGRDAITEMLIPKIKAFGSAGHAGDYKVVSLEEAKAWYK
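Giardia FBPA (40 nM reagent) was preincubated 10 min at RT with compound (up to 57.5 uM final), then substrate plus GAPDH/TPI/NAD/arsenate coupling system with diaphorase/resazurin was added; resorufin fluorescence (525/598 nm) was read after 20 min.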
LmPK inhibitor = inhibitors of Leishmania mexicana pyruvate kinase | Q27686 | purified LmPK, Kinase-Glo ATP luminescence, 1 h | Potency, µM (highest dose often 57.5 µM), for inactives: top-dose activity change, negative = inhibition, usual class: inhibitors | AID 1721 | actives 0.37% (n = 290,000); further: potency means the concentration at half of the fitted maximal effect; on the % scale 0 is the no-effect control and ±100 the full control effect
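In 50 mM imidazole pH 7.2 with 7 mM MgCl2, LmPK (0.1 nM) turned over PEP (0.5 mM) and ADP (0.1 mM) for 1 h at room temperature. Luciferase read-out of ATP.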
Cycloheximide cs = affects cycloheximide protein synthesis inhibition readout, counter-screen. actives 12% (n = 300,000). max response, %. cell reporter, cycloheximide protein synthesis inhibition counterscreen. AID 2314; in the data active means max response mostly above about 13%, no sharp cut-off; inactive means mostly below about 14%; further: read at 38.3 µM for the half of the compounds with a filed dose; 0% is about no effect
Active calls of the source: *; ? = inconclusive; nt = not tested or not shown; [ ] = remark or other dose. Unless noted, the call rests on the fitted dose curve; in most records, active means well fitted curve in the direction sought with a large enough effect; inconclusive means small, poorly fitted or top-dose-only effect, or another doubt; inactive means no such curve, though single readings can be large; an effect the other way counts as inactive or inconclusive.

SMILES	Shiga inhibitor	NS1 function inh	Giardia FBPA inh	LmPK inhibitor	Cycloheximide cs
CCOc1c(OC(C)=O)ccc(/C=C/c2ccc3cccc(OC)c3n2)c1[N+](=O)[O-]	36*	6%	0%	1%	40*
CCN(CC)c1ccc(C(=O)OCC(=O)Nc2sccc2C#N)cc1	39*	-15%	4%	0%	27*
O=C(N/N=C/c1ccc2c(c1)OCO2)C1CC1	49*	-16%	nt	-8%	37*
NC(=O)COc1ccc2oc(-c3ccccc3)cc(=O)c2c1	69*	nt	1%	-1%[11.5 µM]	27*
COC(=O)C1(C)C=C(Nc2ccc(OC)cc2)C(=O)N1c1ccc(OC)cc1 (stereo unspecified)	nt	nt	-13%	nt	nt
CC[C@@]1(O)C(=O)COc2c1cc1n(c2=O)Cc2c-1nc1cccc(C(C)C)c1c2[Si](C)(C)C	nt	nt	-13%	nt	nt
Cc1ccc(/C=c2\sc3n(c2=O)CN(c2ccc(Br)cc2)CN=3)o1	-3	2%	?	-3%	-3
Cc1ccc(-c2nn(-c3ccccc3)cc2/C=N/NC(=O)CSc2nnc(C)n2-c2ccccc2)cc1	54*	24%	1%	0%	36*
CCOc1ccc(NC(=S)Nc2cc(C)[nH]n2)cc1	62*	0%	-13%	1%	27*
CCCNC(=O)c1noc2c1CCc1cc(OC)ccc1-2	71*	nt	-9%	-4%	48*
O=C(Nc1nc(-c2cccnc2)cs1)c1ccccc1Cl	18	1%	1%	8%	-2
COc1cccc(CN(C)C(=O)c2cc(COc3ccc4ncccc4c3)on2)c1	17	-8%	-1%	11%	1
C/C(O)=C(\C#N)c1nc2ccccc2[nH]1	-9	1%	-11%	-11%	-4
COc1ccccc1CN1CC(C(=O)NCc2ccc(C)c(F)c2)CCC1=O (stereo unspecified)	13	0%	18%	6%	-2
Cc1ccc(NC(=O)COc2ccc3oc4c(c3c2)CCCC4)nc1	-16	-6%	4%	-5%	3
Nc1cc(C2CCCC2)nn1-c1ccccc1	104*	21%	-6%	14µM*	46*
O=C(CSc1nnc(-c2ccccc2Cl)o1)N1CCCCC1	83*	-17%	3%	-4%	37*
CCn1cc(C(=O)NCc2ccc(C)cc2)c(=O)c2cc(S(=O)(=O)N(C)C)ccc21	-8	-5%	-1%	1%	4
Cc1ccc(Nc2nc(C(=O)N3CCC(C(=O)N4CCN(C)CC4)CC3)cs2)cc1	17	-8%	-7%	-1%	19*
CCOc1ccc2nc(NC(=S)N(C)C)sc2c1	104*	-141%	13%	-6%	56*
Cc1ccc(N2C(=O)C3C4C=CC(CNC(=S)Nc5ccc(Cl)cc5)(O4)C3C2=O)cc1 (stereo unspecified)	-2	-43%	0%	3%	9.6*
CC(C)CC1OCCC=CC1C (stereo unspecified)	nt	nt	-1%[12.9 µM]	nt	nt
COc1ccc(Cn2nnnc2C(c2cc3cccc(C)c3[nH]c2=O)N2CCOCC2)cc1 (stereo unspecified)	35*	-5%	8%	-4%	20
Cc1ccc(NC(=O)CN(C)C(=O)c2cccc(Br)c2)cc1	23	7%	5%	-5%	4
CCOc1ccccc1NS(=O)(=O)c1ccc2oc(=O)ccc2c1	-3	1%	4%	1%	-3
SMILES	Shiga inhibitor	NS1 function inh	Giardia FBPA inh	LmPK inhibitor	Cycloheximide cs
Cc1ccc(C2=NS(=O)(=O)N(C)C(C(=O)Nc3ccc4c(c3)OCO4)=C2)cc1	18*	12%	-18%	-1%	18*
Cc1csc(NC(=O)C2COc3ccccc3O2)n1 (stereo unspecified)	22	14%	2%	-13%	13*
Cn1c(SCc2ccccn2)nnc1-c1ccccc1	103*	8%	-2%	0%	36*
O=C(NC(=S)Nc1ccc2[nH]c(=O)[nH]c2c1)c1cccc(F)c1	-9	11%	?	3%	-8
Cc1ccc(CN2CCNC(=O)C2CC(=O)N(C)CCc2cnn(C)c2)cc1 (stereo unspecified)	-6	0%	nt	-3%	-3
CCC(CC)C(=O)Nc1ccc([N+](=O)[O-])cn1	-10	nt	7%	-7%	-3
O=C(N/N=C/c1cc2ccccc2nc1Cl)c1ccncc1	-27	nt	-2%	-4%	1
O=S1(=O)OC(c2ccc(O)cc2)(c2ccc(O)cc2)c2ccccc21	nt	-8%	nt	nt	nt
C=CCNC(=O)N1CCc2nc(CCCC)c3c(c2C1)CO[C@@H](C)C3	nt	nt	3%[12.9 µM]	0%[11.5 µM]	nt
CCCCc1ccc(Nc2ncccc2C#N)cc1	122*	-66%	-1%	-11%	58*
COc1ccc(S(=O)(=O)N2CCC(C(=O)N[C@@H](C)C(=O)NC3CCCC3)CC2)cc1	-3	0%	nt	-3%	-3
Cc1onc(-c2ccccc2)c1C(=O)NNC(=S)NC(=O)c1ccc2c(c1)OCO2	90*	-43%	?	4%	46*
COc1cccc(C(=O)Nc2ccc3nc(N4CCOCC4)cc(C)c3c2)c1	9	-91%	-2%	1%	-2
COc1cccc(NC(=O)[C@@H]2CCCN2C(=O)[C@@H]2Cc3ccccc3CN2C(=O)OC(C)(C)C)c1	52	5%	nt	13%	20*
COCC(=O)Nc1ccccc1-c1ccccc1	-8	nt	3%	1%	-1
CC1CN(C(=O)c2ccc(NS(=O)(=O)c3ccc(C(C)(C)C)cc3)cc2)CC(C)O1 (stereo unspecified)	3	9%	0%	6%	-4
Nc1ccc(C(=O)C[C@H](N)C(=O)O)cc1O	nt	-1%	nt	nt	nt
CCN1C(=O)[C@H]2[C@@H](c3ccc(C)cc3)N3C(=O)N(c4ccccc4)C(=O)[C@@]3(CC)[C@H]2C1=O	28	5%	5%	2%	15*
c1ccc2c(c1)OCCOCCOCCOCCO2	-2	nt	2%	nt	-6
O=C1OC(c2ccc(Cl)cc2)/C(=C(/O)c2ccccc2)C1=O (stereo unspecified)	65*	15%	8%	3%	37*
COc1ccccc1C(=O)NNC(=O)c1ccc(F)cc1	65*	7%	0%	-12%	57*
CN=CC1=C(O)C(C(=O)OC)C(C)(C)CC1=O (stereo unspecified)	-10	nt	5%	-2%	-4
O=[N+]([O-])c1ccc(Nc2ccccc2)c2nonc12	-8	-47%	1%	-12%	-2
Cc1cnc(CNc2ncnc3ccc(-c4ccccc4C)cc23)cn1	nt	nt	5%	nt	nt
O=C(O)c1ccc(OCc2ccccc2)c(Cl)c1	nt	-30%	nt	nt	nt
COc1ccc(N2CC(C(=O)OCC(=O)Nc3cccc(C)c3C)CC2=O)cc1 (stereo unspecified)	9	-4%	-2%	0%	-3
COc1ccc(N=Nc2c(C)[nH][nH]c2=O)cc1	103*	nt	?	-4%	35*

High-throughput results (PubChem)
